Assay results taken from PubChem BioAssay (NCI).
Compounds without any hit were thinned out: in the full panel of roughly 83,000, 20% have a hit.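 Percent growth is the endpoint: 0 to 100 indicates growth inhibition (40 means 60% inhibition), 0 means no net growth, and negative values indicate cell death.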 Active and inactive are the calls of the source. How the source made its calls: active means growth percent below 10; inactive means the rest.

Key:
Experiment in all cases: NCI-60 one-dose screen, 48 h (100 = growth as untreated, 0 = no growth, -100 = all killed)
SK-MEL-2 melanoma = details: 10 µM
EKVX NSCLC = details: 10 µM
SN12C renal = details: 10 µM
UO-31 renal = details: 10 µM
TK-10 renal = details: 10 µM unless noted
ACHN renal = details: 10 µM
CAKI-1 renal = details: 10 µM
A498 renal = details: 10 µM
CCRF-CEM leukemia = details: 10 µM
MOLT-4 leukemia = details: 10 µM

Measured: growth

O=C(Nc1cc(-c2ccccc2)[nH]n1)c1ccc(Cl)cc1
inactive: SK-MEL-2 melanoma 78% | EKVX NSCLC 101% | SN12C renal 84.1% | UO-31 renal 59.1% | TK-10 renal 66.6% | ACHN renal 60.8% | CAKI-1 renal 76.3% | A498 renal 78.6% | CCRF-CEM leukemia 62% | MOLT-4 leukemia 85.2%

Cc1cc(OCCO)cc(C)c1Cl
inactive: SK-MEL-2 melanoma 117% | EKVX NSCLC 142% | SN12C renal 98.9% | UO-31 renal 109% | TK-10 renal 123% | ACHN renal 116% | CAKI-1 renal 115% | A498 renal 102% | CCRF-CEM leukemia 96.3% | MOLT-4 leukemia 100%

CCCC(=O)Nc1ccc2c(c1)CN1C(=O)c3ccccc3C1=N2
inactive: SK-MEL-2 melanoma 100% | EKVX NSCLC 108% | SN12C renal 100% | UO-31 renal 86.1% | TK-10 renal 96.4% | ACHN renal 111% | CAKI-1 renal 97.2% | A498 renal 88.5% | CCRF-CEM leukemia 99.6% | MOLT-4 leukemia 98.4%

CCOC(=O)c1[nH]c(C)c(C(C)=O)c1C
inactive: SK-MEL-2 melanoma 122% | EKVX NSCLC 100% | SN12C renal 90.8% | UO-31 renal 79.3% | TK-10 renal 98.4% | ACHN renal 97% | CAKI-1 renal 87.3% | A498 renal 91% | CCRF-CEM leukemia 91.6% | MOLT-4 leukemia 59.1%

C[N+](C)(C)C(=O)c1ccccc1
inactive: SK-MEL-2 melanoma 98.6% | EKVX NSCLC 108% | SN12C renal 95.8% | UO-31 renal 85.9% | TK-10 renal 102% | ACHN renal 107% | CAKI-1 renal 99.9% | A498 renal 98% | CCRF-CEM leukemia 104% | MOLT-4 leukemia 103%

CC(=O)Nc1c(C)cc(C)cc1C
inactive: SK-MEL-2 melanoma 102% | EKVX NSCLC 101% | SN12C renal 111% | UO-31 renal 95.5% | TK-10 renal 104% | ACHN renal 107% | CAKI-1 renal 91.6% | A498 renal 109% | CCRF-CEM leukemia 107% | MOLT-4 leukemia 97.2%

O=C(CCl)Nc1ccc2c(c1)C(=O)c1ccc(NC(=O)CCl)cc1C2=O
active: SK-MEL-2 melanoma -38.8% | EKVX NSCLC -15.2% | SN12C renal -49.5% | UO-31 renal -95.5% | TK-10 renal 3% | ACHN renal -65.7% | CAKI-1 renal -88.7% | CCRF-CEM leukemia -46.9% | MOLT-4 leukemia -31.8%
inactive: A498 renal 12.4%

Nc1nc(N)c2cc(S(=O)(=O)c3cccc(C(F)(F)F)c3)ccc2n1
inactive: SK-MEL-2 melanoma 89.8% | EKVX NSCLC 44% | SN12C renal 33.7% | UO-31 renal 56% | TK-10 renal 72.6% | ACHN renal 38.4% | CAKI-1 renal 65.1% | A498 renal 78.4% | CCRF-CEM leukemia 45.8% | MOLT-4 leukemia 37.3%

Cc1cccc([N+](=O)[O-])c1Cl
inactive: SK-MEL-2 melanoma 109% | EKVX NSCLC 96.8% | SN12C renal 106% | UO-31 renal 87.3% | TK-10 renal 119% | ACHN renal 97.4% | CAKI-1 renal 92.3% | A498 renal 94.5% | CCRF-CEM leukemia 99% | MOLT-4 leukemia 122%

CCN(CC)CCCC(C)Nc1ccnc(/C=C/c2ccc(Cl)cc2)c1 (stereo not given)
inactive: EKVX NSCLC 50.5% | SN12C renal 61.1% | ACHN renal 35.2% | CAKI-1 renal 18.1% | A498 renal 22.2% | MOLT-4 leukemia 13.3%
active: SK-MEL-2 melanoma -69.4% | UO-31 renal -48.5% | TK-10 renal -38.8% | CCRF-CEM leukemia 6.37%

COC(=O)Nc1nc2ccc(C(=O)c3ccc(F)cc3)cc2[nH]1
active: SK-MEL-2 melanoma -20.1% | UO-31 renal 1.98% | A498 renal 7.59% | CCRF-CEM leukemia -46% | MOLT-4 leukemia -27%
inactive: EKVX NSCLC 36.7% | SN12C renal 29.8% | TK-10 renal 17.3% | ACHN renal 33.2% | CAKI-1 renal 15.2%

Cc1cc(C)c(N)c(S(=O)(=O)O)c1
inactive: SK-MEL-2 melanoma 93.6% | EKVX NSCLC 101% | SN12C renal 97.7% | UO-31 renal 76.2% | TK-10 renal 105% | ACHN renal 96.6% | CAKI-1 renal 91.3% | A498 renal 142% | CCRF-CEM leukemia 86% | MOLT-4 leukemia 113%

CCCCC(CC)COC(C)=O (stereo not given)
inactive: SK-MEL-2 melanoma 106% | EKVX NSCLC 101% | SN12C renal 101% | UO-31 renal 88.3% | TK-10 renal 102% | ACHN renal 106% | CAKI-1 renal 96.9% | A498 renal 86.3% | CCRF-CEM leukemia 108% | MOLT-4 leukemia 105%

Cc1cc(N2CCC(N3CCCC3)CC2)nc(/N=C(\N)Nc2ccc(Cl)c(Cl)c2)n1
active: SK-MEL-2 melanoma -71.7% | EKVX NSCLC 2.57% | UO-31 renal -97.4% | TK-10 renal -86.3% | ACHN renal -27.8% | CAKI-1 renal -40.6% | CCRF-CEM leukemia -11.8% | MOLT-4 leukemia -19.8%
inactive: SN12C renal 93.7% | A498 renal 45.7%

CC1CC(O)CC(C)(C)C1 (stereo not given)
inactive: SK-MEL-2 melanoma 105% | EKVX NSCLC 98.8% | SN12C renal 104% | UO-31 renal 85.6% | TK-10 renal 102% | ACHN renal 107% | CAKI-1 renal 98.9% | A498 renal 98.7% | CCRF-CEM leukemia 96.4% | MOLT-4 leukemia 100%
